Screens deposited in PubChem by National Center for Advancing Translational Sciences (NCATS).
Sampled rows, rich in hits. Any-hit rate of the full collection: about 5.7%.
ATXN2 expr inh – ATXN2 expression inhibition; AID 1745845; HEK-293 ATXN2-luciferase reporter, luminescence, 24 h; actives 0.72% (n = 360,000); Potency, µM (doses to about 57 µM), without a hit: at the top dose activity change, negative = inhibition, usual class: inhibitors; further: potency means the concentration at half of the fitted maximal effect; on the % scale 0 is the no-effect control and ±100 the full control effect; nearly all actives have a fitted effect of over 55% in size
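qHTS (up to 57 uM final) was run with 24 h compound exposure of reporter cells at 37 °C. Each well was multiplexed: SteadyGlo luminescence measured ATXN2-luciferase expression after a fluorogenic Gly-Phe-AFC viability readout (25 uM final).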
IL-1B inflam inh – inflammasome signaling inhibition, IL-1 beta readout. THP-1 LPS/ATP IL-1B secretion, AlphaLISA, 16 h; active compounds read low. activity change, % at 57.5 µM. actives 4.7% (n = 360,000). AID 743279; in the data active means activity change below about -50%; inconclusive means mostly about -30% to -49%; further: on the % scale 0 is the no-effect control and ±100 the full control effect
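Secreted IL-1B measured by AlphaLISA bead assay after 16 h compound exposure of THP-1 cells; compounds (final up to 57.5 uM) added 1 h before LPS (250 ng/mL) and ATP (1.25 mM) stimulation; lower signal means less secretion.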
TGFb inhibitor – inhibitors of TGF-b signaling; HepG2 CAGA-GFP TGF-b/SMAD3 reporter, GFP fluorescence, 18 h; TGF-beta stimulated, 500 pg/mL final; Potency, µM (series often up to 46.1 µM), for inactives: at the highest dose activity, negative = inhibition, actives largely listed as inhibitors; actives 1.2% (n = 410,000); AID 588855; further: potency means the concentration at half of the fitted maximal effect; on the % scale 0 is the no-effect control and ±100 the full control effect; nearly all actives have a fitted effect of over 65% in size
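Cell-based qHTS in HEPG2 carrying a CAGA-GFP Smad reporter; compounds added before 500 pg/mL final TGF-beta, 18 h incubation at 37 degrees C, GFP fluorescence quantified per cell by imaging cytometry.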
ATXN viability – reduces viability in counter-screen for ATXN expression inhibitors; actives 0.49% (n = 400,000); Potency, µM (highest dose often 56.7 µM), usual class: cytotoxic; S2 cells (HEK-293 line with an ATXN2-luciferase reporter) viability, CellTiter-Fluor protease fluorescence, 24 h; further: potency means the concentration at half of the fitted maximal effect; nearly all actives have a fitted effect of over 40% in size
HepG2 viability – HepG2 cytotoxicity, counter-screen for TGF-b inhibitors; HepG2 CAGA-GFP viability, ATP luminescence, 18 h; Potency, µM (top dose mostly 46.1 µM), inactives show at the highest dose activity change, negative = cytotoxicity, most hits filed as cytotoxic; actives 0.76% (n = 410,000); further: potency means the concentration at half of the fitted maximal effect
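HepG2 CAGA-GFP cells (1000/well, DMEM with 1% FBS) received compound, then TGF-beta at 500 pg/mL final, and were incubated 18 hours at 37 degrees C. Viability was read by CellTiter-Glo luminescence. Media-only wells were set as complete cell-killing and DMSO as no toxicity.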
* = called active by the depositor; i = inactive; ? = inconclusive; · = no result given; ! = a repeat was not active; [ ] = another dose, or the depositor's remark. Unless noted, the call rests on the fitted dose curve; in most records, active means well fitted curve in the direction sought with a large enough effect; inconclusive means small, poorly fitted or top-dose-only effect, or another doubt; inactive means no such curve, though single readings can be large; an effect the other way counts as inactive or inconclusive.

SMILES | ATXN2 expr inh | IL-1B inflam inh | TGFb inhibitor | ATXN viability | HepG2 viability
COc1ccc(N(C(=O)Cn2nnc3ccccc32)C2(C(=O)NC3CCCC3)CCCCC2)cc1 | -16% | -58* | -9% | ? | -14%
CCc1ccc(CNC(=O)CCc2c(C)nn(-c3ccc(N4CCCCC4)nn3)c2C)cc1 | · | · | ? | · | -18%
O=C(/C=C/c1ccc(Cl)cc1)N1CCN(Cc2ccccc2)CC1 | -1% | -75* | 17% | i | 5%
CCC1CN(Cc2cn[nH]c2-c2ccc(OC)cc2)Cc2cc(OC)ccc2O1 (centres undefined) | · | · | · | i | ·
Cc1ccc(NC(=O)c2sc3nc(C)nc(N4CCN(c5ccccn5)CC4)c3c2C)c(C)c1 | -20% | -60* | -33% | ? | -5%
CCC(=O)N1c2ccc(S(=O)(=O)CCC(=O)NCc3ccc(OC)cc3)cc2CC1C (centres undefined) | 6% | · | 18% | i | -4%
COc1ccc(CC(N)c2csc(Nc3cccc(OC)n3)n2)cc1 (centres undefined) | -8% | 0 | ? | ? | 13µM*
c1ccc(CN=C(NCc2ccccc2)NCc2ccccc2)cc1 | ? | -80* | ? | i | 22µM*
Cc1c(CCOC(=O)c2cc([N+](=O)[O-])cc([N+](=O)[O-])c2)sc[n+]1CC(=O)c1ccccc1 | 4% | 7 | 4% | i | -10%
O=C(Nc1nnc(S(=O)(=O)N2CCc3ccccc32)s1)c1ccccc1 | 10% | · | ? | i | -39%
COc1cccc(CCNc2ncnc3sc(C(=O)N4CCOCC4)c(C)c23)c1 | · | · | · | i | ·
COc1ccc(S(=O)(=O)N2CCC(c3nnc(-c4ccccc4C)o3)CC2)c(OC)c1 | 3.5µM* | · | ? | 7.9µM* | -19%
CCCCOc1ccc(C2=NC(c3ccncc3)=Nc3ccc(OCC)cc3N2)cc1 | -4% | · | -20% | i | -25%
O=C(Nc1cccc(Cl)c1)c1ccc2nc(Cc3ccccc3)oc2c1 | ? | · | ? | ? | -47%
Cc1cccc(C(=O)NC(=S)Nc2ccc(Cc3ccncc3)cc2)c1 | -8% | ? | ? | i | -29%
O=C(O)c1ccccc1Sc1c([N+](=O)[O-])cc(C(F)(F)F)cc1[N+](=O)[O-] | -20% | -67* | 6% | i | -34%
CCC(c1nc2ccccc2[nH]1)n1c(=O)c(-c2cccnc2)nc2ccccc21 (centres undefined) | · | -3 | · | · | ·
O=C(Nc1cc(Cl)cc(Cl)c1)c1cc(S(=O)(=O)N2CCc3ccccc3C2)ccc1F | 6% | · | -4% | i | -1%
Oc1ccccc1-c1cc(C(F)(F)C(F)F)[nH]n1 | 28% | -5 | 11µM* | i | -36%
COc1ccc(C(O)c2nc(-c3ccccc3)cs2)cc1 (centres undefined) | 4% | 7 | -22% | i | -30%
CCn1c(N2CCN(C(=S)NCC(C)C)CC2)nc2ccccc21 | -15% | -54* | -1% | i | 4%
O=C1CCCCC1C(Nc1ccc(Cl)cc1)c1ccccc1 (centres undefined) | -1% | -15 | -34% | i | 0%
O=C1CN(C(=O)CSc2nc3cc(Cl)ccc3c(=O)n2Cc2ccccc2)c2ccccc2N1 | 12%[11.3 µM] | -72* | 9% | i | -18%
COc1ccc(-c2nc(SCC(=O)NCCCc3ccccc3)n[nH]2)cc1 | · | · | 0% | · | -10%
CN(C)C=Nc1ncc2c3ccccc3n(CCN(C)C)c2c1C#N | ? | -77* | ? | i | -6%
SMILES | ATXN2 expr inh | IL-1B inflam inh | TGFb inhibitor | ATXN viability | HepG2 viability
O=C(NNC1=C(C(=O)C(F)(F)F)CCC1)c1ccc(Cl)cc1 | ? | 82 | 11µM* | ? | 10µM*
Cc1cc(C)c2c(=N)c3ccccc3n(CCCCCCCCn3c4ccccc4c(=N)c4c(C)cc(C)nc43)c2n1 | 28µM* | -52* | ? | ? | -94%
Cc1ccc(N2CCN(c3ccc(C)cc3)C2c2cccnc2)cc1 | -9% | -86* | ? | i | -15%
O=C1COc2cc(S(=O)(=O)CCC(=O)N3CCN(c4cccc(Cl)c4)CC3)c(Cl)cc2N1 | ? | · | -20% | ? | -27%
CCN(CC)S(=O)(=O)c1ccc(N2CCOCC2)c(NC(=O)COc2ccccc2C#N)c1 | -16% | 4 | -1% | i | -18%
Cc1ccc(NC(=O)c2cc(S(=O)(=O)N3CCCCC3)c[nH]2)cc1N(C)C | -1% | · | 1% | i | 0%
CCOc1ccc2oc(C(=O)NC3CCN(Cc4ccccc4)CC3)c(C)c2c1 | -39% | -64* | ? | i | -33%
Cc1cccc(NC(=S)NC2CC3CCCC(C2)N3Cc2cccs2)c1C (centres undefined) | -8% | -55* | -7% | i | -31%
Cc1ccc(C)c(NC(=O)Cn2c(=O)n(CCC(C)C)c(=O)c3cccnc32)c1 | -2% | · | 19% | i | -16%
CCOC(=O)C1CCCN(c2nc3c(S(=O)(=O)c4ccc(C)c(C)c4)nnn3c3ccc(Cl)cc23)C1 (centres undefined) | 1% | · | -2% | i | 6%
CC(C)(C)NC(=O)CN(C(=O)Cn1nnc(-c2ccc(Cl)cc2)n1)C1CCN(Cc2ccccc2)CC1 | -16% | -82* | 16µM* | ? | 18µM*
COc1cc(SSc2cc(OC)cc([N+](=O)[O-])c2N)c(N)c([N+](=O)[O-])c1 | · | -77* | ? | 7.9µM* | -58%
Nc1cccc2c(O)cccc12 | -7% | 12 | 6% | i | 13%
N#CNC(=Nc1cccc(F)c1)SCc1ccccc1F | · | -12 | ? | ? | 11µM*
COc1ccc(C(=O)NCC(=O)OCC(=O)c2cccc3ccccc23)cc1 | · | · | 3% | · | -5%
O=C(CCC(=O)c1ccc(F)cc1)Nc1ccc(Cl)cc1 | -20% | · | -4% | i | -26%
Cc1c(C(=O)NN2CCOCC2)oc2c1ccc1ccccc12 | -14% | -71* | 32% | i | 20%
O=C(NCC(c1ccc2c(c1)OCO2)N1CCOCC1)c1cccc(Cl)c1 (centres undefined) | -10% | · | -7% | i | -9%
CCC1CSC(Nc2ccc(C(=O)/C=C/c3ccc(Br)cc3)cc2)=N1 (centres undefined) | ? | -93* | 16µM* | ? | -57%
CC(C)CC(=O)NCCc1ccncc1 | -13% | -1 | -18% | i | 2.8µM*
Cc1ncc2c(c1CNC(=O)c1ccc3c(c1)OCO3)CCN(C(=O)C1Cc3ccccc3O1)C2 (centres undefined) | · | · | · | i | ·
